# According to PubChem BioAssay (Tox21):
# The source made the active and inactive calls. A call without a number means that no potency is given here. Calls come from the whole dose curve.
# Target: Muscarinic acetylcholine receptor M1 (Homo sapiens) (UniProt P11229)
# Assay: Cholinergic receptor muscarinic 1 (CHRM1) small molecule agonists, cell-based qHTS assay (AID 1963589); note: nearly all actives have a fitted effect of over 35% in size
# Settings: CHRM1-CHO cells, agonist mode, calcium flux fluorescence; series mostly up to 76.8 µM
# From the text: National Center for Advancing Translational Sciences [NCATS]
# Division of Preclinical Innovation [DPI]
# U.S. Environmental Protection Agency [EPA]
# National Institutes of Environmental Health Sciences [NIEHS]
# National Toxicology Program [NTP]
# U.S. Food and Drug Administration [FDA]
# The CHRM1 is a muscarinic receptor. This receptor plays a crucial role in learning and memory processes and has long been identified as a promising therapeutic target for the improvement of cognitive decline in Alzheimer's disease (AD). The CHRM1-CHO cell line stably expressing human muscarinic acetylcholine receptor M1 (CHRM1) can be used for screening agonists and antagonists of interactions between CHRM1 and its ligands. The CHRM1-CHO Calcium Flux Assay is a homogeneous fluorescence-based assay for detecting the intracellular calcium level using FDSS kinetic plate reader system.
# CHRM1-CHO cells were dispensed at 1000 cells/3uL/well in 1536-well black-clear bottom plates using a Multidrop Dispenser. After the assay plates were incubated at a 37 C/5% CO2 incubator for 18 h, 3 uL of Dye Loading Buffer was transferred to the assay plate by a Flying Reagent Dispenser. The assay plates were incubated at 37 C for 1h. For agonist mode, 23 nL of compounds dissolved in DMSO, positive controls or DMSO only was transferred to the assay plate by a pin tool. […] Each test compound was measured at 15 concentrations in three independent runs.
# Chain of Muscarinic acetylcholine receptor M1 (Homo sapiens) (P11229 whole entry, looked up): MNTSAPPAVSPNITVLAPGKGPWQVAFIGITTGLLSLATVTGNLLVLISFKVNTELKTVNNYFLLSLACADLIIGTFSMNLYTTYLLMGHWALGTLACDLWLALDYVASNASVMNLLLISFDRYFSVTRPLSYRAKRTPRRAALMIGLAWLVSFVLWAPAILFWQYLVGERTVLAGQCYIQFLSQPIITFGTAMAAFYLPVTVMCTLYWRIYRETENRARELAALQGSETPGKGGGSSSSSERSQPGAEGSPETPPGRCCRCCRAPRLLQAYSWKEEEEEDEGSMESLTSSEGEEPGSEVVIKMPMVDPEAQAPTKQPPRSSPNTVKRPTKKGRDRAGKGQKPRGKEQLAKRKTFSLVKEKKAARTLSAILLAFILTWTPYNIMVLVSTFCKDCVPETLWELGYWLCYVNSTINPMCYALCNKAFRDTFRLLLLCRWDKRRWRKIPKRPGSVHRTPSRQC
row,SMILES,Potency
1,Cc1ccc(N)c([N+](=O)[O-])c1,inactive
2,Brc1ccc(Br)c(Br)c1,inactive
3,CC1(C)S[C@@H]2[C@H](NC(=O)COc3ccccc3)C(=O)N2[C@H]1C(=O)O,inactive
4,CCCC(=O)O,inactive
5,COC(C)COC(C)COC(C)CO (stereo not given),inactive
6,CCc1cc(C(N)=S)ccn1,inactive
7,C=CC(=O)OCCOCCOCCOCCOC(=O)C=C,inactive
8,CC(CCO)CC(C)(C)C (stereo not given),inactive
9,CCCCOC(=O)COc1ccc(Cl)cc1Cl,inactive
10,CCCCCCO,inactive
11,C=C(C#N)C(=O)OCC,inactive
12,Nc1ccc(Nc2ccccc2)cc1,inactive
13,CCC[C@H](N[C@@H](C)C(=O)N1[C@H](C(=O)O)C[C@@H]2CCCC[C@@H]21)C(=O)OCC,inactive
14,NC=O,inactive
15,CCCCCCCCCCCCc1ccccc1,inactive
16,Cc1cc(=O)oc2cc(O)ccc12,inactive
17,CC[N+](CC)(CC(=O)Nc1c(C)cccc1C)Cc1ccccc1,inactive
18,O=C(O)CC(C(=O)O)C(CC(=O)O)C(=O)O (stereo not given),inactive
19,COC(=O)c1ccccc1,inactive
20,CC(=O)OC(C)(C)C1CC=C(C)CC1 (stereo not given),inactive

row,SMILES,Potency
1,COC(=O)C1CCC(C(=O)OC)CC1 (stereo not given),inactive
2,CC1(C)OC(=O)NC1=O,inactive
3,C=CC(=O)OCCCC,inactive
4,CCCCCCCC(=O)OCC(O)CO (stereo not given),inactive
5,CCCCC/C=C\C/C=C\CCCCCCCC(=O)OC,inactive
6,COc1cc(NC(=O)CC(C)=O)c(OC)cc1Cl,inactive
7,O=C(O)CCCC[C@@H]1SC[C@@H]2NC(=O)N[C@@H]21,inactive
8,COc1cc(O)c(C(=O)c2ccccc2)cc1S(=O)(=O)O,inactive
9,C/C=C/C=C/C(=O)O,inactive
10,Cc1cc(C2(c3cc(C)c(O)cc3C)OS(=O)(=O)c3ccccc32)c(C)cc1O,inactive
11,CCCCCCCCCC(=O)O,inactive
12,O=C(Cl)c1cccc(C(=O)Cl)c1,inactive
13,O=C(OCc1ccccc1)c1ccccc1O,inactive
14,CCCC(O)C(CC)CO (stereo not given),inactive
15,NCCN,inactive
16,CCCCCCCCCC,inactive
17,CC(=O)Oc1ccc(C)cc1,inactive
18,Cc1cc(=O)[nH]c(=S)[nH]1,inactive
19,Nc1cc([N+](=O)[O-])ccc1C(=O)O,inactive
20,COC(=O)CCCC(=O)OC,inactive
